# Laboratory results published in the OligoGym collection.
# Target: FAM58A
# Experiment: pooled miR-30 sensor sort-seq; sequence = guide strand
# Settings: shRNA
# Also: reference of the scale not given here.
row,Sequence,sensor-assay potency score (higher = more potent)
1,TCTCGCAAAAGAACTTATGGTA,-0.0793
2,TTGGTCTCGCAAAAGAACTTAT,-0.839
3,ATTGATGATGTCACGAGTCCGC,-0.413
4,TAGTGGAGCAGGTACTTGTGTG,-1.12
5,TATGGTAAATGGTGCAAGCAGT,-0.754
6,TTGGGTTAAAGTACCTGTTGGA,0.579
7,TTGATGATGTCACGAGTCCGCA,-0.773
8,TTGGACACATTGATGATGTCAC,-0.0439
9,TTGTAGTCAAAGTCCTCTCAAA,-0.91
10,TTGAAGACATGGCAATCAGGTA,-0.548
11,ATCGATTTCATGACTTTCCTTT,0.417
12,TAGGGATTCAGTCTCATCGATT,-1.22
